# Experiments:
# Assay in all cases: PBM; 200 nM protein, PBS
# Details in all cases: dsDNA, one strand shown
# [1] = molecular target: PRRX1 (Homo sapiens, UniProt P54821 80-166)
# [2] = molecular target: CRX (Homo sapiens, UniProt O43186 26-111, R41L)
# [3] = molecular target: HOXB6 (Homo sapiens, UniProt P17509 132-218)
# [4] = molecular target: ALX1 (Homo sapiens, UniProt Q15699 118-204)
# [5] = molecular target: HOXA4 (Homo sapiens, UniProt Q00056 201-287, W262F)
# [6] = molecular target: NKX3-2 (Homo sapiens, UniProt P78367 192-278)
# [7] = molecular target: HOXA2 (Homo sapiens, UniProt O43364 129-215)
# Chain of HOXA2 (O43364 129-215): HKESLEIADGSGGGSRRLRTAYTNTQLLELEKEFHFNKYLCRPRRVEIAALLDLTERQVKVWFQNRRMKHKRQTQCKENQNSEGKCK
# Chain of PRRX1 (P54821 80-166): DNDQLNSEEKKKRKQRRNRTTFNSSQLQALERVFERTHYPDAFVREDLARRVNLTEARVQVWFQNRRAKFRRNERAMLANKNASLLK
# Chain of HOXB6 (P17509 132-218): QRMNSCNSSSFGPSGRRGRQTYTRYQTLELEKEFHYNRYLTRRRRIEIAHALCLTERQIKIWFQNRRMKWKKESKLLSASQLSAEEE
# Chain of CRX (O43186 26-111 R41L): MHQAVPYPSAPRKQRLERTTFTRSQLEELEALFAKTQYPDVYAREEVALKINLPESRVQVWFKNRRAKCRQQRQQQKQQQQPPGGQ
# Chain of NKX3-2 (P78367 192-278): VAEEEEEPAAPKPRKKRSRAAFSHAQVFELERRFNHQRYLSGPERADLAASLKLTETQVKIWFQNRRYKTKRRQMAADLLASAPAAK
# Chain of HOXA4 (Q00056 201-287 W262F): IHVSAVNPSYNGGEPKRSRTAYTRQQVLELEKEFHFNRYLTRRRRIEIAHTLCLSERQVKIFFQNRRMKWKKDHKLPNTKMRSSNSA
# Chain of ALX1 (Q15699 118-204): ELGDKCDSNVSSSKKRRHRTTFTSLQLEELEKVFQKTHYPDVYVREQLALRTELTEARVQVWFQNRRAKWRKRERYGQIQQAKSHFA
sequence,measurement,setting,value
ATTGAATG,binding signal,[1],"11.6 upbm affinity estimate (log intensity, higher = more binding, comparable within an allelic series)"
GGTGTTAA,binding signal,[2],"10.2 upbm affinity estimate (log intensity, higher = more binding, comparable within an allelic series)"
ATTAGCGC,binding signal,[3],"10.6 upbm affinity estimate (log intensity, higher = more binding, comparable within an allelic series)"
GTCAACAA,binding signal,[4],"7.43 upbm affinity estimate (log intensity, higher = more binding, comparable within an allelic series)"
CCATTAGA,binding signal,[5],"10.6 upbm affinity estimate (log intensity, higher = more binding, comparable within an allelic series)"
AAATATTC,binding signal,[1],"11.3 upbm affinity estimate (log intensity, higher = more binding, comparable within an allelic series)"
ATGTAATC,binding signal,[3],"10.5 upbm affinity estimate (log intensity, higher = more binding, comparable within an allelic series)"
TACTACGA,binding signal,[3],"10.1 upbm affinity estimate (log intensity, higher = more binding, comparable within an allelic series)"
TGATGAAA,binding signal,[1],"11.1 upbm affinity estimate (log intensity, higher = more binding, comparable within an allelic series)"
ACATATCT,binding signal,[3],"10 upbm affinity estimate (log intensity, higher = more binding, comparable within an allelic series)"
CTATTTTA,binding signal,[3],"10.5 upbm affinity estimate (log intensity, higher = more binding, comparable within an allelic series)"
AATGTACA,binding signal,[3],"10.3 upbm affinity estimate (log intensity, higher = more binding, comparable within an allelic series)"
ATATACGA,binding signal,[3],"9.93 upbm affinity estimate (log intensity, higher = more binding, comparable within an allelic series)"
TACATCAA,binding signal,[1],"11.1 upbm affinity estimate (log intensity, higher = more binding, comparable within an allelic series)"
AAATACGA,binding signal,[1],"11 upbm affinity estimate (log intensity, higher = more binding, comparable within an allelic series)"
GGAGAGTA,binding signal,[6],"11.6 upbm affinity estimate (log intensity, higher = more binding, comparable within an allelic series)"
TGTAAACA,binding signal,[3],"10 upbm affinity estimate (log intensity, higher = more binding, comparable within an allelic series)"
ACAAATTG,binding signal,[3],"10.4 upbm affinity estimate (log intensity, higher = more binding, comparable within an allelic series)"
GACACTAA,binding signal,[7],"9.38 upbm affinity estimate (log intensity, higher = more binding, comparable within an allelic series)"
AAGATTTA,binding signal,[3],"10 upbm affinity estimate (log intensity, higher = more binding, comparable within an allelic series)"
AATGTAAC,binding signal,[1],"11.3 upbm affinity estimate (log intensity, higher = more binding, comparable within an allelic series)"
ATACCTAA,binding signal,[1],"11.2 upbm affinity estimate (log intensity, higher = more binding, comparable within an allelic series)"
CGGCTTAG,binding signal,[2],"11.9 upbm affinity estimate (log intensity, higher = more binding, comparable within an allelic series)"
GGCTATAA,binding signal,[1],"11.4 upbm affinity estimate (log intensity, higher = more binding, comparable within an allelic series)"
AAATAAAC,binding signal,[3],"10.5 upbm affinity estimate (log intensity, higher = more binding, comparable within an allelic series)"
AATCAGCA,binding signal,[1],"12 upbm affinity estimate (log intensity, higher = more binding, comparable within an allelic series)"
ACAATTCT,binding signal,[1],"10.5 upbm affinity estimate (log intensity, higher = more binding, comparable within an allelic series)"

# From PMC11006913
